# The full list was thinned out, with hits kept by preference.
# Pf Dd2 growth = qHTS Primary assay for Inhibitors of Plasmodium falciparum Dd2 growth in vitro | P. falciparum Dd2 growth, SYBR Green, 72 h | 120,000 compounds, 4.3% hits | AID 1347417, 2020 | Potency, µM (doses to about 28.9 µM), usual class: inhibitors; active means well fitted inhibition curve with a large enough effect; further: nearly all actives have a fitted effect of over 65% in size
#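 Readout: SYBR Green fluorescence, 485 nm excitation, 535 nm emission, after ~16 h lysis at 37C. Before that, Dd2-infected red cells (2.5% hematocrit) grew 72 h with compound, 29 uM top final concentration.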
# Hits are given with their value; – = inactive; [ ] = another dose, or the depositor's remark.
SMILES,Pf Dd2 growth
COc1nc2c(cc1CNC(=O)CO)C(=O)N(CCc1ccccn1)C2,–
Cn1nc(C2CCN(C(=O)c3ccc4ccccc4n3)CC2)c2c1CCOC2,–[5.79 µM]
COc1ccc(C2=NS(=O)(=O)N(C)C(C(=O)Nc3cc(C)ccc3O)=C2)cc1OC,–
COCCOC1CCOC2(CCN(C(=O)Nc3ccccc3F)CC2)C1 (configuration not stated),13µM
CCCN1CCN(CCCNC(=O)c2cc3c(Cl)nc4ccccc4c3s2)CC1,10µM
O=C(C1CC1)N1CC(Oc2ccc(-c3noc(C4CCOCC4)n3)cc2)C1,–
COc1ccc(N2C(=O)C3(CCCCC3)C2C(=O)NCCN2CCc3ccccc3C2)cc1 (configuration not stated),8.9µM
Cn1ccnc1CN1C[C@@H]2C[C@H]1C(=O)N(Cc1ccccn1)c1ccccc1O2,–
COCC(=O)NC[C@@H]1C=C(C)[C@H](CC(=O)NC2CCCC2)C[C@H]1C(C)C,–
Cc1cc(C)c2nc(N(Cc3cccnc3)C(=O)Cc3ccccc3)sc2c1,10µM
COc1ccc(N2CC(C(=O)NCc3ccc4c(c3)OCO4)NC2=O)cc1 (configuration not stated),–
COc1cccc(NC(=O)N2CCC[C@@H](O)[C@H](NC(=O)c3ccc(OCCN4CCCC4)cc3)C2)c1,–
CN(C)CCO[C@H]1C[C@@H](O)C12CCN(C(=O)c1ccc3c(c1)OCO3)CC2,–
Cc1cc(C)cc(NC(=O)CN2C(=O)CSc3ccc(S(=O)(=O)N4CCCC4)cc32)c1,–
CC[C@H]1CN(C(=O)C(C)(C)C)CC[C@H]1CC(=O)NCc1ccco1,–
Cc1ccc(C)c(N2CCN(S(=O)(=O)c3ccc4c(c3)CCCN4C(=O)C3CCC3)CC2)c1,–
Fc1ccc(CN2CCOC[C@H]2c2ncc(-c3ccc(Cl)s3)[nH]2)cc1,11µM
C[C@@H]1CN(Cc2noc(C3CCCC3)n2)CC[C@@]1(O)C1CCC1,–
CC(=O)NCC(=O)N1Cc2ccccc2CC2(CCN(CC3CCCCC3)C2)C1 (configuration not stated),–
COc1ccccc1CC(=O)N1CCC(C2CCN(S(C)(=O)=O)CC2)C1 (configuration not stated),–
Cn1ccnc1C(=O)N1CCC(C(=O)N2CCCCCCNC(=O)CC2)CC1,–
CCc1ncc(-c2ccccc2)[nH]1,–
Cc1ccc(Nc2c(-c3ccccc3O)nc3cc(C)ccn23)cc1,5.62µM
O=C(Nc1ncc(-c2cccc(F)c2)c2c1OCC2)c1ccncc1,–
COc1cccc(Cn2c(=O)n(CC3CCC(C(=O)N4CCCCC4)CC3)c(=O)c3sccc32)c1 (configuration not stated),10µM
SMILES,Pf Dd2 growth
C[C@@H]1CN(C(=O)c2cccc(C#N)c2)CC[C@@]1(O)C1CCOCC1,–
CC(=O)NC1(C)CCN(Cc2ccc(-c3ccc([S+](C)(=O)[O-])cc3)cc2)C1 (configuration not stated),–
Cc1nonc1CC(=O)N1CCC2(CCC(=O)N(CCc3ccncc3)C2)CC1,–
COCCn1c(COc2c(C)nc(C)nc2C)nnc1C1CC(N)C1 (configuration not stated),–
Cc1ccc(Nc2c(-c3cccnc3)nc3ccc(Br)cn23)cc1,–
CC(C)(O)C#Cc1ccc(C(=O)N2CCOCC2CC(=O)O)o1 (configuration not stated),–
CCn1ccc(C(=O)N2CCC3(CCCCO3)CC2)n1,–
CCN(C(=O)C1CCC(CNS(=O)(=O)c2cccc3nsnc23)CC1)c1ccc(C)c(C)c1 (configuration not stated),4.5µM
Cc1ccc(-c2nnc(Nc3ccc(Cl)cc3)c3ccccc23)cc1S(=O)(=O)NCC1CCCO1 (configuration not stated),–
CC(C)(C)c1cccc(CN2CCC3(CCNCC3)C2)c1O,10µM
CC(C)C(=O)N1CCC2(CCC(=O)N(CC3CC3)CC2)CC1,–
CCOc1ccc(S(=O)(=O)c2c(C(=O)c3ccc(C)c(C)c3)cnc3ccccc23)cc1,7.94µM
Cc1nc(C)c(C(=O)N2CCC3(CC2)CC(N2CCCCC2)CCO3)s1 (configuration not stated),–
Cc1nc(N2CCCCC2)n(CC(=O)Nc2ccc(F)cc2)c(=O)c1C,–
COc1cccc(C(=O)N2CCC(C(=O)N3CC[C@@](C)(O)[C@@H](O)C3)CC2)c1,–
CC(NC(=O)COc1ccc(F)cc1)C(=O)N1CCN(c2ccccn2)CC1 (configuration not stated),–
CCOCc1nc(C2CCCN(C(=O)c3cccnc3)C2)no1 (configuration not stated),–
Cc1ccc(-c2nc3ccc(Cl)cn3c2Nc2ccccc2C)s1,–
Cc1nnc(-c2cc(N3CCN(c4ccccn4)CC3)ccn2)n1C1CCCCC1,–
COCCOC1CCOC2(CCN(C(=O)Nc3ccccc3)CC2)C1 (configuration not stated),–
COc1ccccc1N1CCN(c2ncccc2-c2nc(-c3ccc(Cl)cc3)no2)CC1,–
CCN1C(=O)CCN(C(=O)NC2CCCCC2)CC12CCOCC2,–

# Screening results deposited in PubChem BioAssay by National Center for Advancing Translational Sciences (NCATS).
